Rows were chosen to be rich in hits. Some 0.4% of all compounds tested hit in one or more screens of this group.
AID inh – inhibitors of human activation induced cytidine deaminase; Q9GZX7; AID deamination FRET fluorescence, UDG-coupled, 4 h; 0.32% of 91,000 active; Potency, µM (highest dose often 115 µM), hits mostly inhibitors; further: nearly all actives have a fitted effect of over 25% in size
Target sequence (Q9GZX7 whole entry, looked up): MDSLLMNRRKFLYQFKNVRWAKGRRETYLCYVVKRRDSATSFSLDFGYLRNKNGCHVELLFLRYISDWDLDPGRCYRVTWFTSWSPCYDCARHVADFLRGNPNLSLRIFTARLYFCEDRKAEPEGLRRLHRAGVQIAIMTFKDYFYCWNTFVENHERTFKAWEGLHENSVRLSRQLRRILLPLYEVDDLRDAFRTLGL
UDG counter – UDG inhibition counter-screen | FRET deamination/UDG coupled assay, UDG read, 4 h | Potency, µM (doses to about 115 µM), for inactives: at the highest dose activity change, negative = inhibition, most hits filed as inhibitors | 0.14% of 91,000 active; further: nearly all actives have a fitted effect of over 65% in size
An asterisk follows results filed as active; i = inactive; ? = inconclusive; ! = not confirmed by another sample; [ ] = remark or other dose. The call rests on the fitted dose curve; in most records, active means well fitted curve in the direction sought with a large enough effect; inconclusive means small, poorly fitted or top-dose-only effect, or another doubt; inactive means no such curve, though single readings can be large; an effect the other way counts as inactive or inconclusive. On the % scale 0 is the no-effect control and ±100 the full control effect; potency means the concentration at half of the fitted maximal effect.

SMILES | AID inh | UDG counter
Cc1oc(-c2ccc(Cl)cc2)nc1CN1CCCC(C(=O)NCc2ccccc2)C1 (stereo not drawn) | i | 89µM*
CC(C)NC[C@H](O)c1ccc(O)c(O)c1 | 79µM*! | -9%
c1ccc(NC2(c3nnnn3-c3ccccc3)CCCC2)cc1 | i | -5%
Cc1cccc(C(=O)Nc2ccc(N(C)C)cc2)c1 | i | 0%
CCC(Sc1nc2c(sc3ccccc32)c(=O)n1CCc1ccccc1)C(=O)N(CC)CC (stereo not drawn) | i | 9%
Cc1ccc(C2=NC(c3ccccc3)=Nc3ccc(Cl)cc3N2)cc1 | i | ?
CC(C)Cn1c(/C=C/c2ccc(F)cc2)nc2ccccc21 | i | 14%
Cc1ccc(CNC(=O)c2ccc3nc(N4CCCCC4)sc3c2)cc1 | i | -9%
O=C(Nc1cccc2ccccc12)C1CC2CCCC(C1)C2=O (stereo not drawn) | i | 0%
Cn1c2ccccc2c2c(C(=O)N3CCN(c4cccc(C(F)(F)F)c4)CC3)cn(C3CCCCC3)c(=O)c21 | ? | -13%
CC12CC3CC(C)(C1)CC(C(=O)NC(C)(C)CO)(C3)C2 | i | -3%
CC(=O)O[C@H]1C[C@@H]2CC[C@@H]3[C@H](CC[C@@]4(C)[C@H]3C[C@H]([N+]3(C)CCCCC3)[C@@H]4OC(C)=O)[C@@]2(C)C[C@@H]1[N+]1(C)CCCCC1 | 22µM* | -8%
CCCCN(C)CC(O)Cn1cc(/C=C/C(=O)c2ccc(OCC)cc2)c2ccccc21 (stereo not drawn) | ? | -17%
COC(=O)CNc1ccccc1C(=O)NCC(F)(F)F | i | 10%
Cc1ccccc1-c1nc(CN2CCCC(C(=O)NCc3ccc(Cl)cc3)C2)c(C)o1 (stereo not drawn) | i | ?
COc1cc(/C=C/C(=O)OC(C)C(=O)c2ccc(C)cc2)ccc1OCC#N (stereo not drawn) | i | -1%
Cc1ccc(C)c(N2CCN(CCCNC(=O)c3cnn(-c4ccccc4)c3C3CCN(C(=O)OC(C)(C)C)CC3)CC2)c1 | i | 38%
COc1cccc(-c2nn(C)c3sc(C(=O)NCc4ccc(C)cc4)cc23)c1 | ? | 89µM*
O=C(CSc1nc(-c2ccc(F)cc2)nc2c1Cc1ccccc1O2)Nc1cccc(C(=O)O)c1 | 40µM* | 0%
CC1(C)CCC2=C(O1)c1ccccc1C(=O)C2=O | 7.9µM* | -12%
COc1cc(NC(=O)CC(c2ccc(C)cc2)N2Cc3ccccc3C2=O)cc(OC)c1 (stereo not drawn) | 45µM* | -24%
CCCCN(CCCC)CCNC(=O)c1cn(CC)c2ccc(S(=O)(=O)N3CCc4ccccc4C3)cc2c1=O | 28µM* | ?
Brc1c(Br)c(Br)c2[nH]cnc2c1Br | i | -5%
CC1CCN(S(=O)(=O)c2cc3c4c(c2)CC(=O)N4CCC3)CC1 | i | -25%
CC(C)(C)c1cc(-c2ccccc2)c2c3c(sc2n1)CCCC3 | i | -2%
SMILES | AID inh | UDG counter
C=CCn1c(C(C)(C)Oc2ccc(Cl)c(C)c2)n[nH]c1=S | i | 7%
CNC(=O)CN1C(=O)CN(C(=O)NCc2ccccc2)c2ccccc21 | i | -14%
COc1ccc(-c2noc(N3CCC(C(=O)N(C)c4cc(Cl)ccc4OC)CC3)n2)cc1 | 79µM* | -14%
COc1ccc(N2CCN(C(=O)C3CCN(Cc4nc(-c5ccc(Cl)cc5)oc4C)CC3)CC2)cc1 | i | -7%
c1ccc(-c2noc(CSc3nnnn3C3CCCCC3)n2)cc1 | i | 89µM*
Cc1ccc(C)c(OCC(=O)Nc2ccc(Br)cc2C(=O)O)c1 | 56µM* | 2%
CCC(C(=O)Nc1cc(OC)ccc1OC)n1nc(-c2ccccc2)c2c(c1=O)CCCC2 (stereo not drawn) | 28µM* | -22%
COc1ccc(C2=NC(c3ccccc3)=Nc3ccc(C)cc3N2)cc1 | i | 79µM*
ClCC(Cl)C[n+]1cccc2ccccc21 (stereo not drawn) | i | -7%
CCCOc1ccc(C(=O)/C=C/c2cc(OC)c(OC)c(OC)c2)cc1 | i | -8%
Cc1ccccc1N1CCN(C(=O)c2cc3ccccc3[nH]2)CC1 | i | 3%
CC(C)(C)OC(=O)N1CCC(c2c(C(=O)NCCc3ccccc3)cnn2-c2ccc(F)cc2F)CC1 | ? | 51%
Cc1ccc(CNC2C3CC4CC(C3)CC2C4)cc1 (stereo not drawn) | i | 2%
Cc1ccc(Cl)cc1N1CCN(C(=O)c2cc3ccc4cccnc4c3[nH]2)CC1 | 22µM* | -12%
CN(Cc1ccccc1Cl)C(=O)c1ccc2c(c1)CCN2S(C)(=O)=O | i | -2%
Oc1ccc(NCc2ccccc2OCc2ccccc2F)cc1 | 20µM* | -8%
CCn1c2ccccc2c2cc(NC(=O)COc3cc(C)ccc3C)ccc21 | i | ?
CCc1ccc(Nc2nc3ccccc3nc2NS(=O)(=O)c2ccccc2)cc1 | 28µM*! | 3%
Oc1ccc(NCc2ccccc2OCc2ccccc2Cl)cc1 | 32µM* | -18%
COc1ccc(C(=O)Nc2nc3nc(C)c(Cl)c(=O)n3[nH]2)cc1 | i | -5%
CCCCSCCCNC(=O)C1CCN(Cc2nc(-c3cccc(Br)c3)oc2C)CC1 | i | ?
Oc1ccc(NCc2ccc(OCc3ccccc3)cc2)cc1 | 2.8µM* | -23%
N#Cc1ccc(NCc2ccccc2Cl)cc1 | i | -3%
Cc1cccc(N2CCN(C(=O)c3cc4c(=O)n(C)c5ccccc5c4s3)CC2C)c1 (stereo not drawn) | i | -10%
COc1ccccc1OCC(=O)N1CCC(c2nc3ccccc3o2)CC1 | i | -3%[57.5 µM]
SMILES | AID inh | UDG counter
Cc1ccc(Nc2nc(NC3CCCC3)nc3c2cnn3-c2ccccc2)cc1C | i | 0%
Clc1ccc(N=Cc2ccc3ccccc3c2)cc1Cl | i | 5%
COc1ccc2c(C)c(CCC(=O)Nc3cccc(C(C)=O)c3)c(=O)oc2c1C | i | -1%
CN1CCN(CCNC(=O)c2cnn(-c3cccc(Cl)c3)c2C2CCN(C(=O)OC(C)(C)C)CC2)CC1 | i | -16%
COc1ccc(-c2cc(C)no2)cc1S(=O)(=O)N1CCCC(C)C1 (stereo not drawn) | i | -9%
Brc1ccc(-c2noc(-c3ccccc3-c3ccccc3)n2)cc1 | i | 6%
N[n+]1cccc2ccccc21 | i | 1µM*
O=C1CC(c2nc3ccccc3n2CCCCOc2ccccc2)CN1c1ccccc1Cl (stereo not drawn) | ? | 89µM*
Cc1cccc(-c2nc(CN3CCCC(C(=O)N4CCN(c5cc(Cl)ccc5C)CC4)C3)c(C)o2)c1 (stereo not drawn) | ? | 89µM*
COCCCNC(=O)c1cc2c(-c3cccc(OC)c3)nn(C)c2s1 | i | -26%
CC(C)(C)c1ccc(C(=O)NCC(c2cccs2)S(=O)(=O)c2ccc(F)cc2)cc1 (stereo not drawn) | i | 79µM*
Cc1ccc(N(Cc2cccs2)C(=O)COc2cccc(C)c2)cc1 | ? | 1%
COc1cc(NC(=O)CSc2nc(-c3ccc(C)cc3)nc3c2Cc2ccccc2O3)cc(OC)c1 | i | -17%
Cc1cc(C)cc(NC(=O)COCc2cc(-c3ccc4c(c3)OCO4)on2)c1 | ? | 79µM*
CCCCC(=O)Nc1oc2c(C)cccc2c(=O)c1-c1cc(OC)c(OC)c(OC)c1 | i | -4%
Cc1nn(C)c(C)c1NC(=O)c1cc2sccc2n1Cc1ccccc1 | i | 10%
Cc1c(Cl)cccc1-n1ncc(C(=O)N2CCN(c3ncccn3)CC2)c1C1CCN(C(=O)OC(C)(C)C)CC1 | i | -9%
O=Cc1ccc(OCc2ccccc2Cl)cc1 | i | -6%
COc1ccc(CNc2oc(/C=C/c3cccc(OC)c3)nc2C#N)cc1 | i | 89µM*
O=C1c2ccccc2C(=O)C1(c1ccccc1)N1CCN(c2cccc(Cl)c2)CC1 | i | -8%

Screens as filed in PubChem BioAssay.
